From PubChem BioAssay (EPA / NIEHS) come the findings set out here.

Molecules are shown by their SMILES. Inconclusive results are not listed. Activity calls are given as the source filed them. The calls were made as follows: active = hit-call score of the fitted dose curve at least 0.9, where 1 is the maximum; inconclusive = response in the unintended direction; inactive = score below 0.9.

The test is described as follows: TOX21_p53_BLA_p3_viability: Viability Assessment in the Tox21 HCT-116 p53 Agonism Beta-lactamase Assay, Phase 3 (AID 2283593).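 Also: cells exposed to compound for 16 h before reading.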 An outline of the steps:
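Cellular ATP was quantified by CellTiter-Glo luminescence, read after 30 min at room temperature. Beforehand, HCT116 cells (4000/well) received compound 5 h post-seeding, 217-fold diluted from DMSO, then incubated 16 h at 37C.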
On to `COC1=CC=C2[C@H]3Cc4ccc(OC)c5c4[C@@]2(CCN3C)[C@H]1O5`, for which the call was inactive.

Regarding `CCCCC1C(=O)NC(=O)N(C2CCCCC2)C1=O` (configuration not stated), the compound was classed as inactive.

In the case of `C[N+](C)(C)CCCl`, the outcome was inactive.

As to `NC(=S)c1c(Cl)cccc1Cl`, the compound was classed as inactive.

Broadly, the AC50 is the midpoint of the concentration-response curve, whichever way the signal moves. Take `CCCCCCC(=O)O[C@H]1CC[C@H]2[C@@H]3CC[C@H]4CC(=O)C=C(C)[C@]4(C)[C@H]3CC[C@]12C`: the AC50 was 37 µM (active).

With `C1CCNCC1`, the call was inactive.

In the case of `CC(N)Cc1ccc2c(c1)OCO2` (configuration not stated), the compound was called inactive.

As for `CC[N+]1(C)CCCC(OC(=O)C(O)(c2ccccc2)c2ccccc2)C1` (configuration not stated), the compound was classed as inactive.

As for `O=C([O-])c1ccccn1.O=C([O-])c1ccccn1.O=C([O-])c1ccccn1.[Cr+3]`, the outcome was inactive.

With `Cc1ccc(Cl)c(O)c1`, the compound was classed as inactive.

Take `C[C@]12CC[C@H]3[C@@H](CCC4=CC(=O)CC[C@@H]43)[C@@H]1CC[C@@H]2OC(=O)CCc1ccccc1`: the compound was classed as inactive.

In the case of `CC(C)CCC(=O)O[C@H]1CC[C@H]2[C@@H]3CCC4=CC(=O)CC[C@]4(C)[C@H]3CC[C@]12C`, the call was inactive.

Turning to `C1CS1`, the outcome was inactive.

`CC(N)Cc1ccc(O)cc1` (configuration not stated): the compound was classed as inactive.

For `CCCN`, the compound was called inactive.

Consider `O=C1C(=O)c2cccc3cccc1c23`, for which the call was inactive.

For the compound `Cc1nnc(-c2ccccc2)c(=O)n1N`, the call was inactive.

With `c1cc2c(c(NC3=NCCN3)c1)CCCC2`, the outcome was inactive.

In the case of `CC(C)(C#N)C(C)(C)C#N`, the compound was classed as inactive.

Turning to `O=C1CC(=O)NC(=O)N1`, the call was inactive.

Regarding `C=CCBr`, the compound was called inactive.

Turning to `CC(=O)O[C@H]1CC[C@H]2[C@@H]3CCC4=CC(=O)CCC4=C3C=C[C@]12C`, the outcome was inactive.

For the compound `[Cl-].[Cl-].[Sn+2]`, the outcome was inactive.

As to `CC(C)(C)C(=O)C(Cl)Cl`, the compound was called inactive.

In the case of `C=C[C@H]1CN2CC[C@H]1C[C@H]2[C@H](OC(=O)OCC)c1ccnc2ccc(OC)cc12`, the compound was classed as inactive.

Consider `O=[N+]([O-])c1cccc2cccnc12`, for which the call was inactive.

Regarding `CN(C)c1ccc(N=Nc2ccccc2)cc1`, the compound was classed as inactive.

On to `CCC1COC(Cn2cncn2)(c2ccc(Cl)cc2Cl)O1` (configuration not stated), for which the compound was called inactive.

Turning to `NC(=S)C(N)=S`, the compound was classed as inactive.

In the case of `CCC(=O)O[C@@](Cc1ccccc1)(c1ccccc1)[C@@H](C)CN(C)C`, the result was inactive.

For the compound `CCC1(C)CC(=O)NC(=O)C1`, the outcome was inactive.

In the case of `N#CC(Cl)(Cl)Cl`, the result was inactive.

In the case of `C=CCN1CC[C@]23CCCC[C@H]2[C@H]1Cc1ccc(O)cc13`, the outcome was inactive.

For the compound `Nc1ccccc1-c1ccccc1`, the outcome was inactive.

For `CC(=O)CC(c1ccc(Cl)cc1)c1c(O)c2ccccc2oc1=O` (configuration not stated), the result was inactive.

Consider `CCCC[N+]1(C)[C@@H]2CC(OC(=O)[C@H](CO)c3ccccc3)C[C@H]1[C@@H]1O[C@@H]12` (some centres not stated), for which the compound was called inactive.

For the compound `CC(C)=CCN1CC[C@]2(C)c3cc(O)ccc3C[C@H]1[C@H]2C`, the outcome was inactive.
